# According to PubChem BioAssay:
# Records with an inconclusive call do not appear. Active and inactive are the calls of the source.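 How the source made its calls, unless noted: active means viability at or below 30% in both replicate assays; inconclusive means viability at or below 30% in just one of the two assays; inactive means the rest.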
# Columns and labels:
# [1] = reducers of endogenous Her2 protein level, primary screen, SKBR3 breast tumor cells, AlphaScreen, ATP viability (AID 461;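 active means Her2 level under about 52% in both replicate screens, with viability over 70% of control, limit read from the data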;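 on Her2 level: lower value means less Her2 protein in the cells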;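 on viability: percent of carrier control wells set as 100% viability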); settings: 18-24 h, measured here: SKBR3 viability, ATP luminescence, at 10 µM
# [2] = biological target: Receptor tyrosine-protein kinase erbB-2 (Homo sapiens) (UniProt P04626); assay: as above; settings: 18-24 h, at 10 µM, stronger effect = lower value
# [3] = SK-BR-3 cell growth inhibitors, pilot screen, 24 h, human (AID 572;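 active means viability at or below 10% of carrier control in both of two separate runs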;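 further: compound exposure lasted between 18 and 24 h rather than exactly 24 h; 100% = carrier-treated control wells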); settings: SK-BR-3 viability, CellTiter-Glo luminescence, at 10 µM, stronger effect = lower value
# [4] = HUVEC growth inhibition – cell-based, human, primary screen (AID 575); settings: HUVEC proliferation, CellTiter-Glo luminescence, 72 h; at 10 µM; stronger effect = lower value;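 further: 100% = median of untreated cell wells with 0.1% DMSO on each plate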
# [5] = growth inhibitors of H69AR lung tumor, primary screen, human, duplicate replicates (AID 580;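 active means viability at or under a set limit in both replicates, limit being median viability minus 3 SD, cut at about 48% in these data, passing the limit was not always enough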;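 further: 100% = mean luminescence of untreated wells and 0% = no signal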); settings: H69AR lung tumor cells viability, ATP luminescence, 72 h; at 10 µM; stronger effect = lower value
# [6] = reversal of MRP1-mediated doxorubicin resistance, pilot screen, H69AR cells, doxorubicin co-treatment (AID 601;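 active means viability loss from added drug above about 55%, and viability with drug at most 40%, in both replicates, limit read from the data, passing the limit was not always enough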); settings: CellTiter-Glo, 72 h, at 10 µM; for differential viability (reversal): stronger effect = higher value
# [7] = 384-well plate pilot, post-Golgi transport modulator project, inhibition of yeast transport mutant growth (AID 636; in the data active means inhibition above about 31%); settings: absorbance 615 nm, about 18 h, stronger effect = higher value
# [8] = growth suppression of yeast trafficking mutant, preliminary HTS, modulators of trafficking downstream of Golgi apparatus project, 1536-format plate, OD 615 nm (AID 637; in the data active means inhibition above about 30%); settings: yeast transport mutant growth, absorbance 615 nm, 18 h; stronger effect = higher value
# [9] = OD615 S. cerevisiae growth inhibition, permissive medium, pilot counter-assay, permissive growth control for S. cerevisiae lifespan shortening project (AID 705;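 active means growth inhibition above 25% in both replicates, a cutoff set 3 SD above the mean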); settings: OD615, 24 h, at 10 µM, stronger effect = higher value
# [10] = Restrictive medium S. cerevisiae growth inhibition, OD615, pilot screen of yeast lifespan reduction project, restrictive growth control (AID 706;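 active means growth inhibition above a set limit, 3 SD over mean compound inhibition, in both replicates, cut at about 43% in these data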;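 further: modified DeaD lifespan yeast strain shifted to restrictive glucose medium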); settings: OD615, 48 h, at 10 µM, stronger effect = higher value
# [11] = viability gain of MRP-1-high H69AR cells under doxorubicin, pilot screen, MRP-1 activator project, CellTiter-Glo, duplicate (AID 807;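 active means viability increase at or above a cutoff of the median across tested compounds plus 3 SD, cut at about 8.5% in these data, passing the limit was not always enough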;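 further: compound pretreatment 18-22 h then 72 h combined with doxorubicin; 0% = doxorubicin alone and 100% = vehicle without doxorubicin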); settings: H69AR viability with doxorubicin, CellTiter-Glo luminescence; at 10 µM; stronger effect = higher value
# [12] = growth suppression of beta-catenin knockout HCT116, pilot screen, human colon tumor cells (AID 823;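 active means cell viability at or below a set limit in both duplicate runs, the limit being the all-compound median minus 4 SD, cut at about 23% in these data, passing the limit was not always enough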;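 further: 0% = wells killed by 20 µM Hyamine and 100% = untreated DMSO cell wells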); settings: CellTiter-Glo, 60 h, at 10 µM, stronger effect = lower value
# [13] = growth suppression of PTEN-deleted HCT116, pilot screen, cell-based, HCT116 clonal line, CellTiter-Glo (AID 824;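 active means viability at or below 27.92% in each of two runs, the all-compound median minus 4 SD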;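 further: 0% = 20 µM Hyamine control and 100% = vehicle cell control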); settings: 60 h, at 10 µM, stronger effect = lower value
# [14] = inhibitors of the yeast RAM network, pilot screen, dse1pr::URA3 reporter, 5-FOA selection (AID 869;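 active means inhibition over a set limit, the all-compound mean plus 3 SD, in both replicate runs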;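 further: 0% = DMSO wells with no growth and 100% = 10 µM 1-NA-PP1 with full growth; RAM network block rescues cells from 5-FOA so hits raise OD615 growth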); settings: S. cerevisiae dse1pr::URA3 5-FOA growth, OD615, 2 d; at 10 µM; stronger effect = higher value; strain carries analog-sensitive mutant Cbk1 kinase
# [15] = RAM signaling pathway blockade in yeast – S. cerevisiae, Pdr1DBD-CYC8 efflux-inhibited sensitized strain, primary screen (AID 1298;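 active means RAM network inhibition above 8.4% in each of two replicates, 3 SD over the compound average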;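 further: 0% = DMSO untreated cells without growth and 100% = 10 µM 1-NA-PP1 full growth; higher means more yeast growth rescued from 5-FOA killing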); settings: S. cerevisiae cbk1-as DSE1-URA3 strain, 5-FOA growth OD615, 2 d; at 50 µM; stronger effect = higher value
# [16] = H69AR cells + 2 uM doxorubicin, measured here: viability with 2 uM doxorubicin, stronger effect = lower value
# [17] = H69AR cells, compound alone cytotoxicity
# Sequence of Receptor tyrosine-protein kinase erbB-2 (Homo sapiens) (P04626 whole entry, looked up): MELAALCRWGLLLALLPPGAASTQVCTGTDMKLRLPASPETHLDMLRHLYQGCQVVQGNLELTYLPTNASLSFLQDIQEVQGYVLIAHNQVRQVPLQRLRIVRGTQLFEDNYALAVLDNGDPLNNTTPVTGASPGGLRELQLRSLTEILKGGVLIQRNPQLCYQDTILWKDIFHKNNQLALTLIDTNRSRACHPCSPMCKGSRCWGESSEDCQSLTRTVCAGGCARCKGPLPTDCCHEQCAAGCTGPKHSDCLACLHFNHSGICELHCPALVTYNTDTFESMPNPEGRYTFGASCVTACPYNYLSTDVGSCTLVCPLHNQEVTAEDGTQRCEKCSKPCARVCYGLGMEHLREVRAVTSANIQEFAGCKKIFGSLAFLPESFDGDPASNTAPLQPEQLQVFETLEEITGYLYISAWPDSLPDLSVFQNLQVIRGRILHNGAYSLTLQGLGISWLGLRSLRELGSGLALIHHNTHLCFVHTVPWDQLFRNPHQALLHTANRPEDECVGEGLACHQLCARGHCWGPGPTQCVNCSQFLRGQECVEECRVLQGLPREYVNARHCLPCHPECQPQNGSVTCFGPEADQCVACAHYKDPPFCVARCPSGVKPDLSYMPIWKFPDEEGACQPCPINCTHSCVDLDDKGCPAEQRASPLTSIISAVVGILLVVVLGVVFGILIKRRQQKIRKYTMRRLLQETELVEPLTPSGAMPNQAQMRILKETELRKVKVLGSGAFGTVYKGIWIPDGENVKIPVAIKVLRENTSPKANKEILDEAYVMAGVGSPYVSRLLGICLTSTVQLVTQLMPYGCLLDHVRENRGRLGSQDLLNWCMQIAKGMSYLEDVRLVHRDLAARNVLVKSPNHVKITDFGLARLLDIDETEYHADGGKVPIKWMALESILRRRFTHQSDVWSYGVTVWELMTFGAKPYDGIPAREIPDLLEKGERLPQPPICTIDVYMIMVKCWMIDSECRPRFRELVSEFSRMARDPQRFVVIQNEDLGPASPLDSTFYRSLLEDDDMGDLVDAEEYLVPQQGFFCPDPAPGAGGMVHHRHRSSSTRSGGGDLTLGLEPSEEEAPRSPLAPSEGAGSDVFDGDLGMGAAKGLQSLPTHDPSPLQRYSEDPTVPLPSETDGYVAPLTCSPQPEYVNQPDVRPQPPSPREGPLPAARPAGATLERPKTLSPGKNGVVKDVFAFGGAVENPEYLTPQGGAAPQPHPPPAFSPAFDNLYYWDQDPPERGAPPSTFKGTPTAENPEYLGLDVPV
SMILES,viability [1] [%],Her2 level [2],viability [3],viability [4],viability [5],differential viability (reversal) ([6]; H69AR cells + 2 uM doxorubicin),"viability [6, 16] [%]","viability [6, 17] [%]",inhibition [7],inhibition [8],growth inhibition [9],growth inhibition [10],viability increase [11],viability [12],viability [13],inhibition [14],RAM network inhibition [15]
COc1ccccc1S(=O)(=O)Cc1ccc(C(=O)N2CCN(c3ccccn3)CC2)o1,101,84.5% (inactive),101% (inactive),87.8% (inactive),88.9% (inactive),6.81% (inactive),82.1,88.9,-3.47% (inactive),-1.97% (inactive),-6.28% (inactive),-10.3% (inactive),-1.97% (inactive),92.8% (inactive),85.1% (inactive),0.76% (inactive),0.78% (inactive)
COc1ccc(C(=O)c2ccc(OC)c(N)c2)cc1N,119,86% (inactive),119% (inactive),49% (inactive),16.9% (active),-46.3% (inactive),63.2,16.9,1.3% (inactive),-1.31% (inactive),-20% (inactive),-17.8% (inactive),-6.12% (inactive),15.2% (active),17% (active),2.53% (inactive),2.22% (inactive)
CCCCN(CC)CCCNC(=O)c1cc2c(=O)n(C)c3ccccc3c2n1C,76,77% (inactive),76% (inactive),67.5% (inactive),70.1% (inactive),-0.115% (inactive),70.2,70.1,-2.05% (inactive),-2% (inactive),-8.88% (inactive),-1.18% (inactive),-7.73% (inactive),55.8% (inactive),54.6% (inactive),-0.01% (inactive),1.02% (inactive)
O=C(Cn1nc(Cc2ccncc2)c2ccccc2c1=O)N1CCN(C(=O)c2ccco2)CC1,98.5,110% (inactive),98.5% (inactive),85.6% (inactive),86% (inactive),-8.19% (inactive),94.2,86,-4.93% (inactive),-4.5% (inactive),-0.345% (inactive),9.88% (inactive),-1.96% (inactive),106% (inactive),107% (inactive),1.01% (inactive),5.75% (inactive)
Cc1cccc(C2CC(c3ccccc3)Nc3nc(N)nn32)c1 (stereo not given),92,94.5% (inactive),92% (inactive),92.7% (inactive),108% (inactive),8.54% (inactive),99.5,108,-4.13% (inactive),1.15% (inactive),1.73% (inactive),3.52% (inactive),-0.5% (inactive),99.8% (inactive),88.2% (inactive),-0.64% (inactive),0.21% (inactive)
CCN(CC)Cc1c(C(=O)OC)nnn1-c1nonc1N,87,95.5% (inactive),87% (inactive),99.6% (inactive),106% (inactive),13.6% (inactive),92.1,106,-7.4% (inactive),-3.33% (inactive),-0.575% (inactive),-3.39% (inactive),-2.07% (inactive),94.2% (inactive),102% (inactive),0.645% (inactive),0.53% (inactive)
Cc1cc2ccccc2n1CCNC(=O)C1CC1,89.5,81% (inactive),89.5% (inactive),89.8% (inactive),88.1% (inactive),-5.55% (inactive),93.6,88.1,-4.8% (inactive),4.67% (inactive),-2.51% (inactive),1.02% (inactive),-0.53% (inactive),98.3% (inactive),101% (inactive),0.66% (inactive),2.78% (inactive)
CCCCCn1c(=O)[nH]c2cc(C(=O)NCCCN3CCCCC3)ccc2c1=O,76,74.5% (inactive),76% (inactive),86.5% (inactive),88.7% (inactive),6.66% (inactive),82,88.7,-6.76% (inactive),5.33% (inactive),-6.6% (inactive),6.35% (inactive),-2.74% (inactive),75.1% (inactive),77.5% (inactive),-0.475% (inactive),0.41% (inactive)
COc1ccc(C/C(N)=N/n2cnnc2)cc1Cl,94,100% (inactive),94% (inactive),103% (inactive),102% (inactive),2.52% (inactive),99.4,102,-2.21% (inactive),-0.83% (inactive),-9.88% (inactive),-12% (inactive),-0.81% (inactive),95.7% (inactive),99.8% (inactive),1.04% (inactive),2.47% (inactive)
C=C(C)c1cccc(C(C)(C)NC(=O)NCC2CCCO2)c1 (stereo not given),94,98% (inactive),94% (inactive),79.9% (inactive),93.7% (inactive),7.16% (inactive),86.5,93.7,0.77% (inactive),-8.5% (inactive),-6.62% (inactive),-9.92% (inactive),-0.54% (inactive),94.7% (inactive),96.2% (inactive),1.77% (inactive),1.07% (inactive)
